Measured values from PubChem BioAssay (NCATS).
Inconclusive results are not listed. Values without a mark were called inactive. Activity calls are given as the source filed them. The call rests on the fitted dose curve; in most records, active means well fitted inhibition curve with a large enough effect; inconclusive means small, poorly fitted or top-dose-only effect; inactive means flat fitted curve, though single readings scatter. Where a SMILES comes first, the peptide text is derived from it. Bridges are numbered along the chain shown (N, C = ends). [ ]: non-standard residue; d: D form. NMeY = CN[CH](Cc1ccc(O)cc1)C(=O)O

Test system: HEK293
Test: Cytotoxic Profiling of Annotated Libraries Using Quantitative High-Throughput Screening (AID 1296008); further: nearly all actives have a fitted effect of over 60% in size
Conditions: Five cell lines viability, CellTiter-Glo ATP luminescence, 48-72 h; max response: hits give low values
Procedure, shortened: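 Cytotoxicity was measured as CellTiter-Glo ATP luminescence, read after 10 min at room temperature. Compound treatment of the cells lasted 48 or 72 hr at 37 degrees Celsius in a qHTS format.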
On the % scale 0 is the no-effect control and ±100 the full control effect; potency means the concentration at half of the fitted maximal effect.

SMILES	Potency	max response [%]	outcome
CCCNc1ccc2ncc(-c3ccc4[nH]ncc4c3)n2n1	1.64 µM (active)		
C=C(C)C(=O)O[C@H]1C[C@@](C)(O)C(=O)CC(O)/C(C)=C\[C@H]2OC(=O)C(=C)[C@H]12 (some centres undefined)	5.08 µM (active)		
CCOc1cc(CC(=O)NC(CC(C)C)c2ccccc2N2CCCCC2)ccc1C(=O)O (centres undefined)		-4.19	
CCC(C)/C=C(C)/C=C/c1cc2c(cn1)C(=O)C(C)(OC(C)=O)C(O)=C2Cl (centres undefined)		-0.415	
CC(Cc1cc2c(c(C(N)=O)c1)N(CCCO)CC2)NCCOc1ccccc1OCC(F)(F)F (centres undefined)	23.1 µM (active)		
C=CC(=O)Nc1cc(Nc2ncc(Cl)c(-c3c[nH]c4ccccc34)n2)c(OC)cc1N(C)CCN(C)C	2.06 µM (active)		
C=C(C)C1CCC(C)C12CC(O)C1(C)OC1C2OC(=O)C(N)CCC(=O)O (centres undefined)		-1.87	
O=C(NCc1cccc(O)c1)Nc1nc(-c2ccncc2)cs1		-21.2	
CC(=O)O[C@H]1CC[C@@]2(C)C(CC[C@@H](C)[C@]23Cc2c(O)cc4c(c2O3)CN([C@@H](CCC(=O)O)C(=O)O)C4=O)C1(C)C (some centres undefined)		-7.36	
COC(=O)CC(C)(O)CC(=O)OCc1ccc(O[C@@H]2O[C@H](CO)[C@@H](O)[C@H](O)[C@H]2O)cc1 (some centres undefined)			inactive
CC(C)(C#N)c1ccc(N2C(=O)OCc3cnc4ccc(-c5cnc6ccccc6c5)cc4c32)cc1	7.31 µM (active)		
C[C@@H]1COCCN1c1cc(C2(S(C)(=O)=O)CC2)nc(-c2cccc3[nH]ccc23)n1	1.46 µM (active)		
Cc1ccc(C(=O)Nc2noc3ccccc23)cc1	18.4 µM (active)		
COc1cc(O)c2c(c1)C1=CC(O)C(O)CC1(C)OC2=O (centres undefined)		-5.55	
C=CC(=O)Nc1cccc(Nc2nc(Nc3ccc(N4CCN(C(C)=O)CC4)cc3OC)ncc2C(F)(F)F)c1	6.51 µM (active)		
O=C(/C=C/c1cccc(S(=O)(=O)Nc2ccccc2)c1)NO	3.99 µM (active)		
COc1ccc(C(=O)Nc2ncc(-c3ccc(C(=O)O)cc3)s2)cc1	7.31 µM (active)		
C=C1C(=O)O[C@H]2C1[C@H](OC(=O)/C(=C/CO)COC(=O)/C(C)=C/CO)CC(=C)[C@@H]1CC(=O)[C@@H](C)[C@@H]12 (some centres undefined)	11.2 µM (active)		
CCC1C(=O)OC23C=C[C@@H]4C(C(=O)O)=CO[C@H](O[C@@H]12)[C@@H]43 (some centres undefined)		-24.7	
C=CC1C(OC2OC(CO)C(O)C(O)C2O)OC=C(C(=O)OC)C1CC(=O)OCC1C(C)C(O)CC1C(CO)COC(=O)CC1C(C(=O)O)=COC(OC2OC(CO)C(O)C(O)C2O)/C1=C\C (centres undefined)		0.0453	

SMILES	Potency	max response [%]	outcome
Cc1cc(C)c(Nc2ccnc(Nc3ccc(C#N)cc3)n2)c(C)c1	5.17 µM (active)		
CCC(C)C(=O)OC1CC(O)C23C4OCC5(C(O)CC2C1(C)C(O)O4)C3C(=O)C(O)C1(C)C(O)(c2ccoc2)CC2OC251 (centres undefined)	1.72 µM (active)		
CO[C@H]1C[C@@H]2CC[C@@H](C)[C@@](O)(O2)C(=O)C(=O)N2CCCC[C@H]2C(=O)O[C@H]([C@H](C)C[C@@H]2CC[C@H](n3cnnn3)[C@H](OC)C2)CC(=O)[C@H](C)/C=C(\C)[C@@H](O)[C@@H](OC)C(=O)[C@H](C)C[C@H](C)/C=C/C=C/C=C/1C	0.0252 µM (active)		
COc1ccc(-c2cnc(-c3cccc4c3-c3ccccc3C4=O)o2)cc1	0.112 µM (active)		
CO[C@H]1C[C@@H]2CC[C@@H](C)[C@@](O)(O2)C(=O)C(=O)N2CCCC[C@H]2C(=O)O[C@H]([C@H](C)C[C@@H]2CC[C@@H](OP(C)(C)=O)[C@H](OC)C2)CC(=O)[C@H](C)/C=C(\C)[C@@H](O)[C@@H](OC)C(=O)[C@H](C)C[C@H](C)/C=C/C=C/C=C/1C	0.0063 µM (active)		
C=C(F)c1sc(CNCCCNc2cc(=O)c3ccccc3[nH]2)c(C)c1Br	6.51 µM (active)		
CC(=O)O[C@@H]1CC(C)=C2[C@H]1[C@H](C)CC[C@H]2/C=C(\C)C(=O)O		-2.45	
Cc1ccc(S(=O)(=O)n2ccc(-c3c(-c4ccc(Cl)cc4)noc3C)n2)cc1	4.11 µM (active)		
CC(=O)OC1/C(C)=C/C(=O)C(OC(C)=O)C(C)(C)/C=C/C(C)C(=O)C2(OC(C)=O)CC(C)C(OC(=O)c3ccccc3)C12 (centres undefined)		-22.9	
Oc1ccc(CNc2ccccc2F)c2cccnc12	18.4 µM (active)		
Cc1ccc(C(=O)N(CCCN)C(c2nc3cc(Cl)ccc3c(=O)n2Cc2ccccc2)C(C)C)cc1 (centres undefined)	0.0092 µM (active)		
C[C@@H](Oc1cc(-n2cnc3ccc(OC4CCN(C)CC4)cc32)sc1C(N)=O)c1ccccc1C(F)(F)F	0.0411 µM (active)		
O=[N+]([O-])c1cccc2[nH]c(CNc3nc(N4CCOCC4)nc4c3ncn4-c3ccsc3)nc12	0.058 µM (active)		
CCCCC1CCN(CCCC(=O)c2ccccc2C)CC1	16.4 µM (active)		
CC(=O)OC1CC2C3(C)CCC(OC(=O)CC(=O)O)C(C)(C)C3CCC2(C)C2(C)CCC(C3(C)CCC(=O)O3)C12 (centres undefined)			inactive
Cc1cccc(/C=N/Nc2cc(N3CCOCC3)n3nc(-c4ccncc4)cc3n2)c1	5.8 µM (active)		
CCC(C)C1NC(=O)C2CCCN2C(=O)C(NC(C)=O)C(C)OC(=O)C(Cc2ccc(OC)cc2)N(C)C(=O)C2CCCN2C(=O)C(C(C)C)NC1=O (centres undefined) (Ac-TPIVP[NMeY](Me); ester 1-C; configuration not given here)		-18.8	
CN(C)c1nc(NC2CCC(NC(=O)c3ccc(F)c(F)c3)CC2)nc2ccccc12 (centres undefined)	16.4 µM (active)		
Cc1ccc(N)cc1O	43.3 µM (active)		
